In PubChem BioAssay (Tox21) one finds Potency and max response data, which are given here for nine compounds.

Values joined by “and” are separate entries in the source; they are usually repeats but may differ in a detail not shown here. Equal entries are not always repeated. Records with an inconclusive call do not appear. A structure can be active in one record and inactive in another. Active and inactive are the calls of the source. Calls come from the whole dose curve; as a rule, active = well fitted curve in the direction sought with a large enough effect in the repeat runs; inconclusive = weak or mixed curves; inactive = no such curve, though single readings can be large; an effect the other way counts as inactive or inconclusive.

Test [1] is described as follows: A CellTox Green Cytotoxicity Assay to monitor cytotoxicity in HEK293 cells - 40 hour (AID 1224871). Note: nearly all actives have a fitted effect of over 45% in size. The procedure, abridged:
(§1)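 Seeding of HEK293 cells together with cytotoxicity dye preceded a 5 h incubation at 37 C/5% CO2. Test compounds in DMSO were then added and fluorescence monitored across 40 h.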

Test [2] in a line: qHTS RealTime-Glo MT Cell Viability Assay in HEK293 cells - 16 hour (AID 1224872). Note: nearly all actives have a fitted effect of over 50% in size. Note: potency is the fitted concentration of half-maximal effect. The procedure, abridged: (§2)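 Nonlytic real-time viability readout: viable cells convert prosubstrate to NanoLuc substrate, giving luminescence proportional to live cell number. HEK293, 600 cells/well, compound added after 5 h, continuous culture at 37 C.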
(In general: In qHTS, concentration-response curves come from the screen itself.)

Test [3] in a line: qHTS RealTime-Glo MT Cell Viability Assay in HepG2 cells - 8 hour (AID 1224873). Note: nearly all actives have a fitted effect of over 55% in size. The procedure, abridged:
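HepG2 cells mixed with RealTime-Glo MT reagents (NanoLuc plus cell-permeant prosubstrate) were seeded at 600 cells/well, incubated 5 h at 37 C/5% CO2, then pinned with compounds in DMSO; nonlytic luminescence tracked viability during 40 h treatment.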

Test [4] in a line: A CellTox Green Cytotoxicity Assay to monitor cytotoxicity in HEK293 cells - 24 hour (AID 1224875). Note: series mostly up to about 77 µM; nearly all actives have a fitted effect of over 45% in size. The procedure, abridged:
as §1

Test [5] in a line: A CellTox Green Cytotoxicity Assay to monitor cytotoxicity in HepG2 cells - 16 hour (AID 1224876). Note: nearly all actives have a fitted effect of over 45% in size. The procedure, abridged:
(§3)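 Nonlytic assay: viable cells exclude the dye, so fluorescence scales with cell death. HepG2 at 600 cells/well, compounds added after 5 h, signal read across 40 h.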

Test [6] can be described thus: qHTS RealTime-Glo MT Cell Viability Assay in HepG2 cells - 32 hour (AID 1224877). Note: nearly all actives have a fitted effect of over 55% in size. The gist of the method:
(§4)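 Luminescence read-out: viable HepG2 cells reduce a prosubstrate to a NanoLuc substrate, giving a signal proportional to live cell number. Reads taken at 0, 8, 16, 24, 32 and 40 h of compound exposure at 37 C.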

Test [7] is described as follows: A CellTox Green Cytotoxicity Assay to monitor cytotoxicity in HepG2 cells - 24 hour (AID 1224878). Note: nearly all actives have a fitted effect of over 45% in size. The procedure, abridged: as §3
Test [8] can be described thus: A CellTox Green Cytotoxicity Assay to monitor cytotoxicity in HepG2 cells - 40 hour (AID 1224879). Note: nearly all actives have a fitted effect of over 40% in size. Note: potency is the fitted concentration of half-maximal effect. The gist of the method:
as §3

Test [9] is described as follows: A CellTox Green Cytotoxicity Assay to monitor cytotoxicity in HEK293 cells - 32 hour (AID 1224881). Note: nearly all actives have a fitted effect of over 40% in size. The procedure, abridged: as §1
The nature of test [10]: A CellTox Green Cytotoxicity Assay to monitor cytotoxicity in HepG2 cells - 0 hour (AID 1224882). Note: nearly all actives have a fitted effect of over 35% in size. The gist of the method:
as §3

The nature of test [11]: A CellTox Green Cytotoxicity Assay to monitor cytotoxicity in HepG2 cells - 32 hour (AID 1224883). Note: nearly all actives have a fitted effect of over 50% in size. Note: potency is the fitted concentration of half-maximal effect. The gist of the method:
as §3

A short description of test [12]: A CellTox Green Cytotoxicity Assay to monitor cytotoxicity in HEK293 cells - 8 hour (AID 1224884). Note: nearly all actives have a fitted effect of over 35% in size. The procedure, abridged: as §1
A short description of test [13]: qHTS RealTime-Glo MT Cell Viability Assay in HepG2 cells - 16 hour (AID 1224885). Note: nearly all actives have a fitted effect of over 50% in size. The gist of the method:
as §4

A short description of test [14]: qHTS RealTime-Glo MT Cell Viability Assay in HEK293 cells - 24 hour (AID 1224886). Note: nearly all actives have a fitted effect of over 50% in size. Note: potency is the fitted concentration of half-maximal effect. The gist of the method: as §2
Test [15] is described as follows: A CellTox Green Cytotoxicity Assay to monitor cytotoxicity in HEK293 cells - 16 hour (AID 1224888). Note: nearly all actives have a fitted effect of over 35% in size. The gist of the method:
as §1

Test [16] can be described thus: qHTS RealTime-Glo MT Cell Viability Assay in HEK293 cells - 0 hour (AID 1224880). The gist of the method: (§5)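 Tox21 screen in HEK293 using RealTime-Glo MT chemistry, with cells and reagent co-dispensed. Luminescence proportional to viable cell number was captured at intervals during 40 h compound exposure at 37 C.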
Test [17] in a line: qHTS RealTime-Glo MT Cell Viability Assay in HEK293 cells - 8 hour (AID 1224887). The gist of the method:
as §5

The nature of test [18]: qHTS RealTime-Glo MT Cell Viability Assay in HEK293 cells - 40 hour (AID 1224874). Note: nearly all actives have a fitted effect of over 50% in size. Note: potency is the fitted concentration of half-maximal effect. As to conditions: RealTime-Glo luminescence; max response: stronger effect = lower value. The gist of the method: as §5
A short description of test [19]: qHTS RealTime-Glo MT Cell Viability Assay in HepG2 cells - 0 hour (AID 1224889). Note: nearly all actives have a fitted effect of over 50% in size. The procedure, abridged: as §4
% is set by controls: 0 for no effect and ±100 for the full control effect.

For `COCC(=O)O`, the Potency entry in test [1], in test [2], in [3], in test [4], in [5] and in test [6] was “inactive” in each case. For the same compound, the Potency result in test [7], in test [8], in [9], in [10], in test [11] and in test [12] was “inactive” each time. Also, the Potency entry in test [13], in [14] and in [15] was “inactive” each time.

Turning to `CCOC(=O)[C@H](CCc1ccccc1)N[C@@H](C)C(=O)N1Cc2ccccc2C[C@H]1C(=O)O`, the Potency result in test [1], in test [2], in [3], in [4], in [5] and in [7] was “inactive” throughout. Also, the Potency entry in [8], in test [16], in test [9], in test [10], in test [11] and in test [12] was “inactive” throughout. Also, the Potency result in test [13], in test [14], in [17] and in test [15] was “inactive” throughout.

For `CC(C)(C)C1CCC(O)CC1` (stereo not given), the Potency result in [1], in test [2], in test [3], in [4], in test [6] and in [7] was “inactive” each time. Also, the Potency entry in [8], in [9], in test [10], in test [11], in test [12] and in test [13] was “inactive” in each case. Moreover, the Potency result in [14], in test [17], in test [15] and in test [19] was “inactive” in each case. Besides, in test [18], the max response is -21.7% (inactive) and -6.15% (inactive).

As to `OC[C@@H](O)[C@@H](O)[C@H](O)[C@@H](O)CO`, the Potency result in test [1], in [2], in test [3], in test [4], in test [5] and in test [6] was “inactive” each time. The Potency entry in test [8], in test [16], in test [9], in [10], in [11] and in test [12] was “inactive” each time. The Potency entry in [13], in [14], in [17] and in test [15] was “inactive” throughout. The max response in test [18] is -13% (inactive) and 0.936% (inactive).

With `CC(C)(C)C(=O)C1C(=O)c2ccccc2C1=O`, the Potency result in test [1], in test [2], in test [3], in test [4], in [5] and in test [6] was “inactive” each time. The Potency result in test [16], in test [9], in test [10], in test [12], in [13] and in test [14] was “inactive” in each case. Also, the Potency result in test [15] and in test [19] was “inactive” in each case. Also, the Potency in test [8] is 54.4 µM (active) and inactive; in [11], 54.4 µM (active) and inactive.

As to `CCCCCCOC(C)=O`, the Potency result in test [1], in test [2], in test [3], in [4], in test [6] and in [8] was “inactive” throughout. In addition, the Potency entry in test [16], in test [9], in test [10], in test [11], in test [12] and in test [13] was “inactive” throughout. Further, the Potency entry in test [14], in test [17], in [15] and in [19] was “inactive” throughout. Also, the max response in [18] is 0.539% (inactive) and -29.1% (inactive).

Regarding `CN(C)c1ccc(C(=N)c2ccc(N(C)C)cc2)cc1`, the Potency in test [2] is 5.43 µM (active); in test [8] it was 4.31 µM (active) and 18.8 µM (active); in test [11], 4.84 µM (active) and 18.8 µM (active); in test [14], 3.42 µM (active) and 4.2 µM (active). For the same compound, the Potency entry in test [4], in test [5], in test [7], in test [9], in test [10] and in [12] was “inactive” each time. In addition, the Potency result in test [17], in test [15] and in [19] was “inactive” each time.

As for `COC(=O)c1ccccc1O`, the Potency result in test [1], in test [2], in test [3], in test [4], in test [6] and in test [8] was “inactive” each time. Further, the Potency result in test [16], in test [9], in test [10], in [11], in test [12] and in test [13] was “inactive” in each case. Also, the Potency result in test [14], in test [17] and in test [15] was “inactive” each time. Moreover, in test [18], the max response is -1.26% (inactive) and 16.9% (inactive).

As to `S=c1nc[nH]c2nc[nH]c12`, the Potency entry in test [1], in [2], in test [3], in test [4], in test [5] and in [6] was “inactive” in each case. The Potency entry in test [7], in test [8], in test [9], in test [10], in [11] and in test [12] was “inactive” throughout. Moreover, the Potency entry in test [13], in test [17], in test [15] and in test [19] was “inactive” in each case. Further, the Potency in test [18] is 16.9 µM (active); in [14] it was 19 µM (active).
